Laboratory results taken from PubChem BioAssay AID1159580 (chemical genetic matrix, 2015).
Several values for one entry are separate records, joined by “and”; a condition that tells them apart may be missing. Identical values can stand only once. In all, about 5,500 compounds went through this assay and about 2,000 (36%) were called active. Inconclusive results (about 18%) are left out. Cut-off read from the data, not from the text of the source: active = normalized growth mostly below about 0.91 (no sharp cut-off); inconclusive = no clear call, values can overlap the other calls; inactive = mostly above about 0.92. Some of the results follow.

Assay: chemical genetic growth profiling, strain panel (AID 1159580);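 note: tested at 20 µM; growth read once vehicle control cultures reached saturation at 30 °C; 1 = growth at the plate median or of vehicle wells; lower values mean less growth of the strain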
Conditions: S. cerevisiae deletion strains, growth OD
[1] = locus YAL040C, strain CLN3, active compounds read low
[2] = locus YCL061C, strain MRC1 (second series), active compounds read low
[3] = locus YDR150W, strain NUM1, active compounds read low
[4] = locus YDR363W, strain ESC2, active compounds read low
[5] = locus YER002W, strain NOP16, active compounds read low
[6] = locus YGR078C, strain PAC10, active compounds read low
[7] = locus YMR307W, strain GAS1, active compounds read low
[8] = locus YNL175C, strain NOP13, active compounds read low
[9] = locus YNL197C, strain WHI3, active compounds read low
[10] = locus YNL224C, strain SQS1, active compounds read low
[11] = locus YNL322C, strain KRE1, active compounds read low
[12] = locus YOR083W, strain WHI5 (second series), active compounds read low
[13] = locus YAL013W, strain DEP1, active compounds read low
[14] = locus YBR229C, strain ROT2, active compounds read low
[15] = locus YDL101C, strain DUN1, active compounds read low
[16] = locus YDL134C, strain PPH21, active compounds read low
[17] = locus YEL061C, strain CIN8, active compounds read low
[18] = locus YHR030C, strain SLT2, active compounds read low
[19] = locus YJR043C, strain POL32, active compounds read low
[20] = locus YJR075W, strain HOC1, active compounds read low
[21] = locus YKL190W, strain CNB1, active compounds read low
[22] = locus YLR039C, strain RIC1, active compounds read low
[23] = locus YLR262C, strain YPT6, active compounds read low
[24] = locus YMR263W, strain SAP30, active compounds read low
[25] = locus YNL153C, strain GIM3, active compounds read low

Measured: normalized growth

CCC1(O)CC2CN(CCc3c([nH]c4ccccc34)[C@@](C(=O)OC)(c3cc4c(cc3OC)N(C=O)C3[C@]45CCN4CC=C[C@@](CC)([C@@H](OC(C)=O)[C@]3(O)C(=O)OC)[C@H]45)C2)C1 (some centres not stated)
inactive: [1] 0.979 | [2] 0.991 | [3] 0.999 | [4] 0.986 | [5] 1 | [6] 0.999 | locus YGR229C, strain SMI1, active compounds read low 0.983 | [7] 0.99 | [8] 1.01 | [9] 0.983 | [10] 1 | [11] 0.957 | [12] 0.99

NC(CSCSCC(N)C(=O)O)C(=O)O (configuration not stated)
inactive: [13] 1.01 | locus YBR021W, strain FUR4, active compounds read low 1.01 | [14] 0.998 | locus YCL029C, strain bik1, active compounds read low 0.989 | locus YDL035C, strain GPR1, active compounds read low 1.02 | locus YDL074C, strain BRE1, active compounds read low 1.05 | [15] 1 | [16] 0.988 | locus YDL185W, strain tfp1, active compounds read low 1.01 | locus YDL192W, strain arf1, active compounds read low 0.977 | locus YDR101C, strain arx1, active compounds read low 0.999 | locus YDR162C, strain NBP2, active compounds read low 1.02 | locus YDR318W, strain mcm21, active compounds read low 0.981 | locus YDR388W, active compounds read low 0.986 | locus YDR502C, strain sam2, active compounds read low 1 | [17] 1.02 | locus YER110C, active compounds read low 0.987 | locus YER155C, strain BEM2, active compounds read low 1.01 | locus YER167W, strain BCK2, active compounds read low 1 | locus YGL078C, strain dbp3, active compounds read low 1.01 | locus YGL086W, strain mad1, active compounds read low 1 | locus YGL248W, strain PDE1, active compounds read low 0.997 | locus YGR135W, strain pre9, active compounds read low 0.99 | locus YGR252W, strain gcn5, active compounds read low 1.11 | [18] 1.01 and 1.04 | locus YHR079C, strain IRE1 (second series), active compounds read low 0.987 | locus YHR079C, strain IRE1, active compounds read low 1.04 | locus YHR094C, strain hxt1, active compounds read low 0.985 | locus YHR129C, strain ARP1, active compounds read low 0.995 | locus YHR200W, strain rpn10, active compounds read low 0.997 | locus YIL066C, strain RNR3, active compounds read low 1.01 | locus YIL073C, strain SPO22, active compounds read low 1.06 | locus YIL125W, strain kgd1, active compounds read low 1.01 | locus YIR030C, strain dcg1, active compounds read low 0.999 | locus YJL095W, strain BCK1, active compounds read low 1.01 and 1.02 | locus YJL134W, strain LCB3, active compounds read low 1.01 | locus YJL168C, strain set2, active compounds read low 0.982 | locus YJL187C, strain SWE1 (second series), active compounds read low 1.01 | [19] 1.01 | locus YJR066W, strain TOR1, active compounds read low 0.979 | [20] 1.01 | locus YKL009W, strain mrt4, active compounds read low 1.01 | locus YKL068W, active compounds read low 1 | locus YKL085W, strain MDH1 (second series), active compounds read low 0.998 | locus YKL085W, strain MDH1, active compounds read low 0.998 | [21] 1.01 | locus YKR001C, strain vps1, active compounds read low 1.02 | [22] 1.1 | locus YLR058C, strain SHM2, active compounds read low 1 | locus YLR102C, strain apc9, active compounds read low 0.979 | locus YLR113W, strain HOG1, active compounds read low 1.04 | [23] 1.12 | locus YLR268W, strain sec22, active compounds read low 1.02 | locus YLR330W, strain CHS5, active compounds read low 1.01 | locus YLR342W, strain FKS1 (second series), active compounds read low 1.02 | locus YLR371W, strain rom2, active compounds read low 0.977 | locus YLR418C, strain cdc73, active compounds read low 1.01 | locus YML016C, strain PPZ1, active compounds read low 1 | locus YML032C, strain rad52, active compounds read low 0.992 | locus YML124C, strain tub3, active compounds read low 0.99 | locus YMR078C, strain ctf18, active compounds read low 0.988 | locus YMR223W, strain ubp8, active compounds read low 0.994 | [24] 1.01 | [7] 1.02 | locus YNL067W, strain RPL9B, active compounds read low 1 | [25] 1 | locus YNL183C, strain NPR1, active compounds read low 0.983 | locus YNL233W, strain BNI4, active compounds read low 1.02 | locus YNL250W, strain rad50, active compounds read low 1.02 | locus YNL271C, strain bni1, active compounds read low 1.01 | locus YNL298W, strain CLA4, active compounds read low 1 | locus YNL307C, strain MCK1, active compounds read low 0.987 | locus YNR052C, strain pop2, active compounds read low 0.999 | locus YOL012C, strain htz1 0.928 | locus YOL147C, strain pex11, active compounds read low 0.991 | locus YOR061W, strain CKA2, active compounds read low 1.01 | locus YOR069W, strain VPS5, active compounds read low 1.01 | locus YOR136W, strain idh2, active compounds read low 0.996 | locus YOR144C, strain elg1, active compounds read low 0.984 | locus YOR184W, strain ser1, active compounds read low 0.995 | locus YOR231W, strain MKK1, active compounds read low 1.04 | locus YOR316C, strain cot1, active compounds read low 0.98 | locus YPL256C, strain CLN2, active compounds read low 1.02 | locus YPR119W, strain clb2, active compounds read low 0.987 | locus YPR141C, strain kar3, active compounds read low 0.997 | locus YPR163C, strain tif3, active compounds read low 0.999 | locus YPR167C, strain met16, active compounds read low 0.988 | strain wtn01, active compounds read low 1.04

FC(F)(F)c1cc(CO[C@H]2CCCN[C@H]2c2ccccc2)cc(C(F)(F)F)c1
inactive: [13] 0.988 | [1] 0.998 | [2] 0.975 | [4] 0.96 | [5] 1.04 | [24] 0.999 | [7] 0.964 | locus YNL128W, strain TEP1, active compounds read low 1.05 | [25] 0.823 | [8] 1.04 | [9] 1.07 | [10] 1.03 | [12] 0.913

Cn1c2c(c3c1CCCC3)CCCC2
inactive: [13] 0.995 | [14] 1.03 | locus YCL061C, strain MRC1, active compounds read low 1.01 | [15] 0.974 | [16] 1.02 | [3] 1.02 | [17] 0.988 | [6] 1.01 | [18] 1.01 | locus YHR087W, strain rtc3, active compounds read low 0.992 | [19] 1.02 | [20] 1.02 | [21] 1.02 | [22] 0.925 | locus YLR058C, strain SHM2 (second series), active compounds read low 1.02 | locus YLR085C, strain ARP6, active compounds read low 1 | [23] 0.974 | locus YML094W, strain GIM5, active compounds read low 0.972 | locus YMR219W, strain ESC1, active compounds read low 1.02 | [24] 1 | locus YNL298W, strain CLA4 (second series), active compounds read low 1.02 | [11] 1.01 | locus YNR030W, strain Alg12, active compounds read low 1.03 | locus YOL006C, strain TOP1, active compounds read low 1 | locus YPL055C, strain LGE1, active compounds read low 1.08 | locus YPL241C, strain CIN2, active compounds read low 1.01 | locus YPR135W, strain CTF4, active compounds read low 1.06
active: [25] 0.873
